Measurements taken from PubChem BioAssay (EPA / NIEHS).
Records with an inconclusive call do not appear. Active and inactive are the calls of the source. The calls were made as follows: active = hit-call score of the fitted dose curve at least 0.9, where 1 is the maximum; inconclusive = response in the unintended direction; inactive = score below 0.9. Peptide text beside a SMILES is read from it.

molecular target: Estrogen receptor (Homo sapiens) (UniProt P03372); experiment: OT_ER_ERaERa_0480: Odyssey Thera (OT) 8-hour HEK293T Protein-Complementation Assay for Estrogen Receptor-alpha/-alpha Homodimer (AID 2283351);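 also: rise in fluorescence from reassembled reporter fragments on ERα LBD homodimer in nucleus or whole cell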
Sequence (P03372 whole entry, looked up, the tested form may be a part): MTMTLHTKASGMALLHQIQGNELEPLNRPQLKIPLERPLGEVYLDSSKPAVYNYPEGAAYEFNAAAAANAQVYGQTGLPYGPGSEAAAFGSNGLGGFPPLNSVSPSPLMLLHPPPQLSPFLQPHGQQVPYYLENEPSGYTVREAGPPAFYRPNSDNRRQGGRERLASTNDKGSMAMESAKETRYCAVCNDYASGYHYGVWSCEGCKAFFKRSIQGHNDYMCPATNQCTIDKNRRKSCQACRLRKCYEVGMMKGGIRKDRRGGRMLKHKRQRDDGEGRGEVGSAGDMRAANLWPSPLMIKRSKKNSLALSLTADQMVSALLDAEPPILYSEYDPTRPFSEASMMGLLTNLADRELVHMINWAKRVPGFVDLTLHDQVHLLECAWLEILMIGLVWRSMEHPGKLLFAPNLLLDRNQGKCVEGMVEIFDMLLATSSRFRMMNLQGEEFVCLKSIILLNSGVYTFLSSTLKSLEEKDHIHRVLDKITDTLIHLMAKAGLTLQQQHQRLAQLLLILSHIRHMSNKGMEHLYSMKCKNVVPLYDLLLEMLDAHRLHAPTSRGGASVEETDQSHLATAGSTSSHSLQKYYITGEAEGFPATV
Protocol: OT_ER_ERaERa_0480 is a cell-based assay that uses HEK293T, a human kidney cell line, with measurements taken at 8 hours after chemical dosing in a 384-well plate.OT_ER_ERaERa_0480 is one of one assay component(s) measured or calculated from the OT_ER_ERaERa_0480 assay. It is designed to make measurements of protein fragment complementation, a form of binding reporter, as detected with fluorescence intensity signals by Protein-fragment Complementation technology.Data from the assay component OT_ER_ERaERa_0480 was analyzed into 1 assay endpoint. This assay endpoint, OT_ER_ERaERa_0480, was analyzed in the positive analysis fitting direction relative to DMSO as the negative control and baseline of activity. Using a type of binding reporter, measures of receptor for gain-of-signal activity can be used to understand the binding at the pathway-level as they relate to the gene ESR1. Furthermore, this assay endpoint can be referred to as a primary readout, because the performed assay has only produced 1 assay endpoint. To generalize the intended target to other relatable targets, this assay endpoint is annotated to the nuclear receptor intended target family, where the subfamily is steroidal.
Protein-fragment complementation assay, or PCA, is a method for the identification and quantification of protein-protein interactions. In the PCA, the proteins of interest ("bait" and "prey") are each covalently linked to fragments of a third protein (e.g. DHFR, which acts as a "reporter"). Interaction between the bait and the prey proteins brings the fragments of the reporter protein in close proximity to allow them to form a functional reporter protein whose activity can be measured. The OT ER alpha / ER alpha assay is a homodimer PCA of the ligand binding domain (amino acids 310-547) of human ER alpha stably expressed in HEK293T cells. […] Fluorescent signal in the basal state of the assay is very low and is primarily punctuate and cytoplasmic. Modulation of this assay is quantified as an increase in mean fluorescence intensity in the nucleus (for agonists) or in the nucleus and cytoplasm (antagonists) relative to vehicle controls, and can be quantified on a high content imaging device or a laser scanning cytometer. The latter instrument is favored for this assay because of the rapid mode of data acquisition, the ability to acquire data from the entire cell population in a well (as opposed to a fraction of the well on the high content devices) and the larger dynamic range typically achieved with this instrument. To assess sensitivity of the ER alpha/ER alpha LBD assay to ligand, cells were treated with the ER agonist 17 beta-estradiol (E2) in 10-point concentration- response format for 8 hours and monitored response on a laser scanning plate cytometer (Acumen eX3; TTP Lab Tech).

Structure (SMILES)	AC50	outcome
O=C(OCc1ccccc1)c1ccc(O)cc1	18.9 µM (active)	
CC(=O)/C=C/C1C(C)=CCCC1(C)C (stereo not given)		inactive
O=C(O)/C=C/c1ccccc1		inactive
COC(=O)c1ccccc1C		inactive
CCCCCCCO		inactive
C=C(C)C1CC=C(C)CC1 (stereo not given)		inactive
C=CCOC(=O)c1ccc(C(=O)OCC=C)c(C(=O)OCC=C)c1		inactive
CC(C)COC(=O)CC(C(=O)OCC(C)C)S(=O)(=O)O (stereo not given)		inactive
CCCCCCCCC(CO)CCCCCC (stereo not given)		inactive
Cc1cc(C)n(CO)n1		inactive
CCN1CN(CC)CN(CC)C1		inactive
CC(=O)OC(C)c1ccccc1 (stereo not given)		inactive
CCCCCCCCCCCCCCCCCCOS(=O)(=O)O		inactive
CCCC(CC)c1ccccc1 (stereo not given)		inactive
O=C(Nc1ccccc1)c1cc(Cl)ccc1O		inactive
CCCCC/C=C\C/C=C\CCCCCCCC(=O)O		inactive
CC(C)(c1ccccc1)c1ccc(Nc2ccc(C(C)(C)c3ccccc3)cc2)cc1		inactive
N#Cc1ccc(C2CCCc3cncn32)cc1 (stereo not given)		inactive
CCCCCCCCCCCCc1ccc(O)cc1	2.48 µM (active)	
CCCC=C(C=O)CC		inactive

Structure (SMILES)	AC50	outcome
C=C[C@@]1(C)CC(=O)[C@]2(O)[C@@]3(C)[C@@H](O)CCC(C)(C)[C@@H]3[C@H](O)[C@H](OC(C)=O)[C@@]2(C)O1		inactive
CCCCC(=O)O		inactive
CC(=O)c1ccccc1O		inactive
CC(C)(C)C1CCC(=O)CC1		inactive
O=C(Oc1ccccc1)c1ccccc1O		inactive
CN(C)Cc1cc(CN(C)C)c(O)c(CN(C)C)c1		inactive
O=C(OCCc1ccccc1)c1ccccc1		inactive
CCCCCCCCCCCCCC(=O)OC(C)C		inactive
CCCCCCCOC(=O)c1ccc(O)cc1	12.3 µM (active)	
CCCCNS(=O)(=O)c1ccccc1		inactive
COC(=O)[C@H](Cc1ccccc1)NC(=O)[C@@H](N)CC(=O)O (H-Asp-Phe-OMe)		inactive
CCc1occc(=O)c1O		inactive
CC(=O)OCc1ccccc1		inactive
C[Si]1(C)O[Si](C)(C)O[Si](C)(C)O[Si](C)(C)O[Si](C)(C)O1		inactive
CC(C)c1cc(C(C)C)cc(C(C)C)c1		inactive
CC(C)c1ccc(O)c(C(C)C)c1		inactive
CCCCCC(=O)OCC		inactive
CCCCCCOc1ccc(N)cc1		inactive
CCCCC(CC)COS(=O)(=O)O (stereo not given)		inactive
CC1=CC=C(C(C)C)CC1		inactive
